From the antibiotic and cytotoxicity screens of Wong et al. (2023) come the findings set out here.

Hit rate of the full screen: of about 39,000 compounds, about 3,300 (8.5%) were called active. The sample holds actives, similar compounds and a random draw of the others, so the mix is not that of the screen.

The assay concerns HepG2. Put plainly: cytotoxicity call (relative viability < 0.9). To be noted: 10 µM.
On to `C[C@@H]1CCCCO[C@@H](CN(C)C(=O)Nc2cccc3ccccc23)[C@H](C)CN([C@@H](C)CO)C(=O)c2cc(NS(=O)(=O)c3cn(C)cn3)ccc2O1`, for which the cytotoxicity call is “inactive”. Consider `C[C@@H]1CN([C@H](C)CO)C(=O)Cc2cc(NC(=O)Nc3ccc(C(F)(F)F)cc3)ccc2O[C@H]1CN(C)Cc1ccncc1`, for which the cytotoxicity call was “inactive”. Under `COc1ccc(NC(=O)N(C)C[C@H]2Oc3c(NC(=O)c4cnccn4)cccc3C(=O)N([C@H](C)CO)C[C@@H]2C)cc1` stands “inactive”. Under `CN1C(=O)c2cc(NC(=O)Cc3cccs3)ccc2OC[C@@H]2O[C@@H](CC(=O)NCCc3ccncc3)CC[C@@H]21` stands “inactive”. Then `O[C@@H](CCl)CN1CC[N+]2(CC1)CC[N+]1(CCN(C[C@@H](O)CCl)CC1)CC2`, with “inactive”; and `COc1ccc(CN(C)C[C@H]2OCCCC[C@@H](C)Oc3ccc(NC(=O)NC4CCCCC4)cc3C(=O)N([C@@H](C)CO)C[C@@H]2C)cc1`, with “inactive”; and `COC(=O)C1=C(C)NC(C)=C(C(=O)NCCCN2CCC(c3ccccc3)(c3ccccc3)CC2)[C@@H]1c1ccc([N+](=O)[O-])cc1`, with “active”.

Turning to `CCCn1c(=O)c(C)cn2nc(N)nc12`, the cytotoxicity call was “inactive”. Then `Cc1ccc(S(=O)(=O)Nc2ccc3c(c2)C(=O)N([C@@H](C)CO)C[C@H](C)[C@@H](CN(C)C(=O)Nc2cccc4ccccc24)OCCCC[C@H](C)O3)cc1`, with “inactive”; and `C[C@H](CO)N1C[C@H](C)[C@@H](CN(C)S(=O)(=O)c2cn(C)cn2)Oc2c(NC(=O)CCCN(C)C)cccc2C1=O`, with “inactive”. Then `CC(=O)N1CCC(C(=O)N2CCC(n3cc(C(C)(C)N)nn3)CC2)CC1`, with “inactive”.

As for `C[C@@H]1CN([C@@H](C)CO)C(=O)Cc2cc(NS(=O)(=O)c3ccccc3)ccc2O[C@@H]1CN(C)S(=O)(=O)c1ccc(F)cc1`, the cytotoxicity call was “inactive”. Then `COc1ccc(NC(=O)Nc2ccc3c(c2)[C@H]2C[C@H](CC(=O)NCc4ccncc4)O[C@@H](CO)[C@H]2O3)cc1`, with “inactive”; and `C[C@@H]1CN([C@@H](C)CO)C(=O)c2cc(N(C)C)ccc2O[C@@H](C)CCCCO[C@H]1CN(C)C(=O)CCCN(C)C`, with “inactive”. Under `CC(C)NC(=O)N(C)C[C@@H]1Oc2ccc(NC(=O)Cc3ccccc3)cc2CC(=O)N([C@@H](C)CO)C[C@@H]1C` stands “inactive”; under `C[C@H]1CN([C@@H](C)CO)C(=O)c2cc(NS(=O)(=O)c3cn(C)cn3)ccc2O[C@@H]1CN(C)S(=O)(=O)c1ccc(F)cc1`, “inactive”.

Consider `C[C@H]1CN([C@@H](C)CO)C(=O)c2ccccc2-c2ccccc2CO[C@@H]1CN(C)Cc1ccccc1C(F)(F)F`, for which the cytotoxicity call is “inactive”. Then `Cc1cc(-c2ccccc2)oc2cc3ccccc3c1-2`, with “inactive”; and `CC(C)CC#Cc1cnc2c(c1)C(=O)N([C@H](C)CO)C[C@@H](C)[C@@H](CN(C)S(=O)(=O)c1ccccc1)O2`, with “inactive”; and `C[C@@H]1CN([C@@H](C)CO)C(=O)c2cc(NS(=O)(=O)c3ccccc3)ccc2O[C@@H](C)CCCCO[C@@H]1CN(C)Cc1ccccc1`, with “inactive”. `Cc1ccc(S(=O)(=O)Nc2ccc3c(c2)C(=O)N([C@@H](C)CO)C[C@H](C)[C@@H](CN(C)C(=O)Nc2cccc4ccccc24)O3)cc1`: the cytotoxicity call was “inactive”.

Regarding `C[C@@H]1CCCCO[C@H](CN(C)C(=O)Nc2ccc(C(F)(F)F)cc2)[C@@H](C)CN([C@H](C)CO)C(=O)c2cc(NS(=O)(=O)c3ccccc3)ccc2O1`, the cytotoxicity call was “inactive”. Then `C[C@@H]1CCCCO[C@@H](CN(C)C(=O)Nc2cccc3ccccc23)[C@H](C)CN([C@@H](C)CO)C(=O)c2cc(NS(=O)(=O)c3ccc(F)cc3)ccc2O1`, with “inactive”. Then `C[C@H](CO)N1C[C@H](C)[C@H](CN(C)S(=O)(=O)c2ccc(F)cc2)Oc2ccc(NC(=O)Nc3cccc4ccccc34)cc2CC1=O`, with “active”; and `C[C@H]1CN([C@@H](C)CO)C(=O)c2cccc(NC(=O)Nc3ccc(C(F)(F)F)cc3)c2O[C@H]1CN(C)Cc1ccc(C(F)(F)F)cc1`, with “inactive”; and `O=C(C[C@@H]1C=C[C@H](NC(=O)c2cccc(F)c2)[C@@H](CO)O1)NCCN1CCCC1`, with “inactive”. Under `C[C@@H]1CN([C@H](C)CO)C(=O)c2cccc(NC(=O)c3ccncc3)c2O[C@H]1CN(C)Cc1ccc(C(=O)O)cc1` stands “inactive”; under `C[C@@H]1CCCCO[C@H](CN(C)Cc2ccc(C(F)(F)F)cc2)[C@H](C)CN([C@H](C)CO)C(=O)c2cc(NC(=O)C3CCCCC3)ccc2O1`, “inactive”. Consider `COc1cc2c3cc1Oc1cc(ccc1O)CC1c4c(cc(OC)c(O)c4Oc4ccc(cc4)CC3N(C)CC2)CC[N+]1(C)C.Cl.O.O.O.O.O.[Cl-]` (stereo not given), for which the cytotoxicity call is “inactive”. Under `COc1ccc(NC(=O)Nc2ccc3c(c2)C(=O)N([C@@H](C)CO)C[C@@H](C)[C@@H](CN(C)Cc2ccc(C(=O)O)cc2)OCCCC[C@@H](C)O3)cc1` stands “inactive”. Under `O=C(C1=C[C@@H](c2ccc(Br)cc2)C[C@@H](OCc2ccc(CO)cc2)O1)N1CCN(Cc2ccccc2)CC1` stands “inactive”.

Consider `C[C@@H]1CCCCO[C@@H](CN(C)Cc2ccc(C(=O)Nc3ccccc3N)cc2)[C@H](C)CN([C@H](C)CO)C(=O)c2cc(N(C)C)ccc2O1`, for which the cytotoxicity call is “active”. Under `NC1=NCCN1CC(=O)O` stands “active”; under `CCS(=O)(=O)N1CC[C@]2(CC1)CN([C@@H](CO)c1[nH]c3cc(ccc3c12)OC)C(=O)c1ccc(cc1)F`, “inactive”.

Regarding `COc1ccc(NC(=O)Nc2ccc3c(c2)C(=O)N([C@@H](C)CO)C[C@H](C)[C@@H](CN(C)S(=O)(=O)c2ccc(C)cc2)OCCCC[C@@H](C)O3)cc1`, the cytotoxicity call is “active”. `Cc1ccc(S(=O)(=O)Nc2ccc3c(c2)C(=O)N([C@@H](C)CO)C[C@H](C)[C@@H](CN(C)C(=O)C2CCCCC2)OCCCC[C@@H](C)O3)cc1`: the cytotoxicity call was “active”.

Turning to `Cc1ccc(S(=O)(=O)Nc2ccc3c(c2)C(=O)N([C@@H](C)CO)C[C@@H](C)[C@@H](CN(C)Cc2ccc(Cl)c(Cl)c2)O3)cc1`, the cytotoxicity call is “active”. Then `C[C@@H]1CCCCO[C@@H](CN(C)C(=O)C2CCCCC2)[C@@H](C)CN([C@H](C)CO)C(=O)c2cc(NS(=O)(=O)c3cccs3)ccc2O1`, with “active”; and `C[C@H]1CN([C@@H](C)CO)C(=O)Cc2cc(NC(=O)NC3CCCCC3)ccc2O[C@@H]1CN(C)C(=O)Nc1cccc2ccccc12`, with “inactive”. For the compound `C[C@H](CO)N1C[C@H](C)[C@@H](CN(C)S(=O)(=O)c2cn(C)cn2)Oc2c(NS(=O)(=O)c3ccc(Cl)cc3)cccc2C1=O`, the cytotoxicity call is “inactive”.
